Positions count from the first letter of the chain named.
What was measured:
Assay in all cases: PBM; 200 nM protein, PBS
Conditions in all cases: dsDNA, one strand shown
[1] = molecular target: MSX2 (Homo sapiens, UniProt P35548 130-214, R199I)
[2] = molecular target: MSX2 (Homo sapiens, UniProt P35548 130-214)
[3] = molecular target: MSX2 (Homo sapiens, UniProt P35548 130-214, F161Y)
[4] = molecular target: HOXD13 (Homo sapiens, UniProt P35453 263-343, T313R)
[5] = molecular target: T1, PAX4 (Homo sapiens, UniProt O43316 9-242, R200Q)
T1 sequence: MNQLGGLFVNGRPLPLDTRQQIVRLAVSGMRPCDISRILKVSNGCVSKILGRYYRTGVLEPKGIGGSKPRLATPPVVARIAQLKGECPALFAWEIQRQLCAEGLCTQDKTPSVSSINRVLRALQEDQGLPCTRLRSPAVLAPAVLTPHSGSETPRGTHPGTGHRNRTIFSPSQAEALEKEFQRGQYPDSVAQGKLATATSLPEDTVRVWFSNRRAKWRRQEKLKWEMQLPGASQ

[6] = molecular target: T2, PAX4 (Homo sapiens, UniProt O43316 9-242, R227W)
T2 sequence: T1 sequence with Q192R, R219W

[7] = molecular target: T3, SIX6 (Homo sapiens, UniProt O95475 114-200, H141N)
T3 sequence: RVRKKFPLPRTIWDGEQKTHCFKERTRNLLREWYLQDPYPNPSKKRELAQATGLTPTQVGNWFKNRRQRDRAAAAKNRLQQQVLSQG

[8] = molecular target: T4, SIX6 (Homo sapiens, UniProt O95475 114-200, T165A)
T4 sequence: T3 sequence with N28H, T52A

[9] = molecular target: T5, SIX6 (Homo sapiens, UniProt O95475 114-200)
T5 sequence: T3 sequence with N28H

[10] = molecular target: T6, NKX2-6 (Homo sapiens, UniProt A6NCS4 118-204, R150C)
T6 sequence: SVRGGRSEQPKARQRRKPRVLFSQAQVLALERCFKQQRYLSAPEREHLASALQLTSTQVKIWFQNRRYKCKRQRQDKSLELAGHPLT

[11] = molecular target: ALX1 (Homo sapiens, UniProt Q15699 118-204, L144V)
[12] = molecular target: ALX1 (Homo sapiens, UniProt Q15699 118-204, L144R)
[13] = molecular target: ALX1 (Homo sapiens, UniProt Q15699 118-204)
[14] = molecular target: T7, PAX4 (Homo sapiens, UniProt O43316 9-242)
T7 sequence: T1 sequence with Q192R

[15] = molecular target: T8, PAX4 (Homo sapiens, UniProt O43316 9-242, F177V)
T8 sequence: T1 sequence with F169V, Q192R

[16] = molecular target: PROP1 (Homo sapiens, UniProt O75360 56-141)
[17] = molecular target: PROP1 (Homo sapiens, UniProt O75360 56-141, R99H)
[18] = molecular target: PROP1 (Homo sapiens, UniProt O75360 56-141, F88S)
[19] = molecular target: ALX4 (Homo sapiens, UniProt Q9H161 200-286)
[20] = molecular target: ALX4 (Homo sapiens, UniProt Q9H161 200-286, Q225E)
Sequence of ALX4 (Homo sapiens, UniProt Q9H161 200-286, Q225E) (Q9H161 200-286 Q225E): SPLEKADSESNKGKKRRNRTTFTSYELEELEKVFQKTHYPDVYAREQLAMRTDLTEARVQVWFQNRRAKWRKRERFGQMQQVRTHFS

Sequence of MSX2 (Homo sapiens, UniProt P35548 130-214) (P35548 130-214): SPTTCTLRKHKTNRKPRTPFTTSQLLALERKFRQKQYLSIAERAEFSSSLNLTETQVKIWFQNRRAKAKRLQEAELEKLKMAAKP
Sequence of MSX2 (Homo sapiens, UniProt P35548 130-214, R199I) (P35548 130-214 R199I): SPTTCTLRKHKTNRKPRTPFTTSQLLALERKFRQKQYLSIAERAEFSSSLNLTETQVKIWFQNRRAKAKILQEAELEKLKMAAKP
Sequence of ALX4 (Homo sapiens, UniProt Q9H161 200-286) (Q9H161 200-286): as the sequence (Q9H161 200-286 Q225E) above, with E26Q counted along it
Sequence of ALX1 (Homo sapiens, UniProt Q15699 118-204) (Q15699 118-204): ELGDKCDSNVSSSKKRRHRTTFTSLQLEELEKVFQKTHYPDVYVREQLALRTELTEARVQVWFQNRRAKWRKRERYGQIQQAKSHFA
Sequence of ALX1 (Homo sapiens, UniProt Q15699 118-204, L144R) (Q15699 118-204 L144R): as the sequence (Q15699 118-204) above, with L27R counted along it
Sequence of ALX1 (Homo sapiens, UniProt Q15699 118-204, L144V) (Q15699 118-204 L144V): as the sequence (Q15699 118-204) above, with L27V counted along it
Sequence of MSX2 (Homo sapiens, UniProt P35548 130-214, F161Y) (P35548 130-214 F161Y): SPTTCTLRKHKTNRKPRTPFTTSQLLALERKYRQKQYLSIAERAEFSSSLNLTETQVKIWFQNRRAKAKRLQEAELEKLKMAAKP
Sequence of HOXD13 (P35453 263-343 T313R): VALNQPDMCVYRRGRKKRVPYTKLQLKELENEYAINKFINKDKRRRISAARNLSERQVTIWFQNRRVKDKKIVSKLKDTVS
Sequence of PROP1 (Homo sapiens, UniProt O75360 56-141) (O75360 56-141): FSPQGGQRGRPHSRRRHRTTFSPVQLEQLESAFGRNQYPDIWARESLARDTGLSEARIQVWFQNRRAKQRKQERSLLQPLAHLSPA
Sequence of PROP1 (Homo sapiens, UniProt O75360 56-141, R99H) (O75360 56-141 R99H): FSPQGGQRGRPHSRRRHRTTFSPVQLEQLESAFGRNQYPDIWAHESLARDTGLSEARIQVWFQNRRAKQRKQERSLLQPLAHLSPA
Sequence of PROP1 (Homo sapiens, UniProt O75360 56-141, F88S) (O75360 56-141 F88S): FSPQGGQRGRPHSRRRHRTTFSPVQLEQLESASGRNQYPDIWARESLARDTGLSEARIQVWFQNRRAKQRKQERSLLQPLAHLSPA

GGTCATTA
binding signal [1]: 11.6 upbm affinity estimate (log intensity, higher = more binding, comparable within an allelic series) | binding signal [2]: 12.7 upbm affinity estimate (log intensity, higher = more binding, comparable within an allelic series) | binding signal [3]: 12.5 upbm affinity estimate (log intensity, higher = more binding, comparable within an allelic series)

TATTAATA
binding signal [4]: 10.9 upbm affinity estimate (log intensity, higher = more binding, comparable within an allelic series) | binding signal [5]: 11.9 upbm affinity estimate (log intensity, higher = more binding, comparable within an allelic series) | binding signal [6]: 11.2 upbm affinity estimate (log intensity, higher = more binding, comparable within an allelic series)

GGCCCCCC
binding signal [7]: 8.65 upbm affinity estimate (log intensity, higher = more binding, comparable within an allelic series) | binding signal [8]: 8.73 upbm affinity estimate (log intensity, higher = more binding, comparable within an allelic series) | binding signal [9]: 8.69 upbm affinity estimate (log intensity, higher = more binding, comparable within an allelic series)

CGGGCTAG
binding signal [10]: 9.48 upbm affinity estimate (log intensity, higher = more binding, comparable within an allelic series) | binding signal [4]: 9.56 upbm affinity estimate (log intensity, higher = more binding, comparable within an allelic series)

GCCGCCGC
binding signal [1]: 9.4 upbm affinity estimate (log intensity, higher = more binding, comparable within an allelic series) | binding signal [2]: 9.37 upbm affinity estimate (log intensity, higher = more binding, comparable within an allelic series) | binding signal [3]: 9.42 upbm affinity estimate (log intensity, higher = more binding, comparable within an allelic series)

GCGCAGCC
binding signal [7]: 8.75 upbm affinity estimate (log intensity, higher = more binding, comparable within an allelic series) | binding signal [11]: 6.42 upbm affinity estimate (log intensity, higher = more binding, comparable within an allelic series) | binding signal [8]: 8.78 upbm affinity estimate (log intensity, higher = more binding, comparable within an allelic series) | binding signal [12]: 6.45 upbm affinity estimate (log intensity, higher = more binding, comparable within an allelic series) | binding signal [9]: 8.73 upbm affinity estimate (log intensity, higher = more binding, comparable within an allelic series) | binding signal [13]: 6.41 upbm affinity estimate (log intensity, higher = more binding, comparable within an allelic series)

ATTAATCG
binding signal [14]: 12.2 upbm affinity estimate (log intensity, higher = more binding, comparable within an allelic series) | binding signal [5]: 12 upbm affinity estimate (log intensity, higher = more binding, comparable within an allelic series) | binding signal [15]: 10.5 upbm affinity estimate (log intensity, higher = more binding, comparable within an allelic series) | binding signal [6]: 10.7 upbm affinity estimate (log intensity, higher = more binding, comparable within an allelic series)

ACTAATGG
binding signal [16]: 9.71 upbm affinity estimate (log intensity, higher = more binding, comparable within an allelic series) | binding signal [17]: 9.39 upbm affinity estimate (log intensity, higher = more binding, comparable within an allelic series) | binding signal [18]: 7.3 upbm affinity estimate (log intensity, higher = more binding, comparable within an allelic series)

ACATTAAT
binding signal [15]: 10.5 upbm affinity estimate (log intensity, higher = more binding, comparable within an allelic series)

CGCCGCCG
binding signal [4]: 9.36 upbm affinity estimate (log intensity, higher = more binding, comparable within an allelic series)

GACCAGGC
binding signal [14]: 9.45 upbm affinity estimate (log intensity, higher = more binding, comparable within an allelic series) | binding signal [5]: 9.45 upbm affinity estimate (log intensity, higher = more binding, comparable within an allelic series) | binding signal [15]: 9.26 upbm affinity estimate (log intensity, higher = more binding, comparable within an allelic series) | binding signal [6]: 9.37 upbm affinity estimate (log intensity, higher = more binding, comparable within an allelic series)

CCCATTAA
binding signal [4]: 10.6 upbm affinity estimate (log intensity, higher = more binding, comparable within an allelic series)

CCCCCTCG
binding signal [19]: 8.09 upbm affinity estimate (log intensity, higher = more binding, comparable within an allelic series) | binding signal [20]: 7.97 upbm affinity estimate (log intensity, higher = more binding, comparable within an allelic series) | binding signal [1]: 9.51 upbm affinity estimate (log intensity, higher = more binding, comparable within an allelic series) | binding signal [2]: 9.66 upbm affinity estimate (log intensity, higher = more binding, comparable within an allelic series) | binding signal [3]: 9.64 upbm affinity estimate (log intensity, higher = more binding, comparable within an allelic series)

GCCGCTCC
binding signal [7]: 9.15 upbm affinity estimate (log intensity, higher = more binding, comparable within an allelic series) | binding signal [4]: 9.38 upbm affinity estimate (log intensity, higher = more binding, comparable within an allelic series) | binding signal [8]: 9.12 upbm affinity estimate (log intensity, higher = more binding, comparable within an allelic series) | binding signal [9]: 9.12 upbm affinity estimate (log intensity, higher = more binding, comparable within an allelic series)

TCATTAAA
binding signal [4]: 10.8 upbm affinity estimate (log intensity, higher = more binding, comparable within an allelic series)

GGAGCTCC
binding signal [19]: 7.72 upbm affinity estimate (log intensity, higher = more binding, comparable within an allelic series) | binding signal [20]: 7.79 upbm affinity estimate (log intensity, higher = more binding, comparable within an allelic series) | binding signal [1]: 9.52 upbm affinity estimate (log intensity, higher = more binding, comparable within an allelic series) | binding signal [2]: 9.28 upbm affinity estimate (log intensity, higher = more binding, comparable within an allelic series) | binding signal [3]: 9.3 upbm affinity estimate (log intensity, higher = more binding, comparable within an allelic series)

ATCATTAA
binding signal [4]: 10.7 upbm affinity estimate (log intensity, higher = more binding, comparable within an allelic series)

GGCCCCCA
binding signal [11]: 6.64 upbm affinity estimate (log intensity, higher = more binding, comparable within an allelic series) | binding signal [12]: 6.56 upbm affinity estimate (log intensity, higher = more binding, comparable within an allelic series) | binding signal [13]: 6.65 upbm affinity estimate (log intensity, higher = more binding, comparable within an allelic series)

TAATGATA
binding signal [16]: 9.99 upbm affinity estimate (log intensity, higher = more binding, comparable within an allelic series) | binding signal [17]: 9.25 upbm affinity estimate (log intensity, higher = more binding, comparable within an allelic series) | binding signal [18]: 7.61 upbm affinity estimate (log intensity, higher = more binding, comparable within an allelic series)

CCCTTGCG
binding signal [19]: 7.92 upbm affinity estimate (log intensity, higher = more binding, comparable within an allelic series) | binding signal [20]: 7.92 upbm affinity estimate (log intensity, higher = more binding, comparable within an allelic series)

GTGGGGGA
binding signal [14]: 9.25 upbm affinity estimate (log intensity, higher = more binding, comparable within an allelic series) | binding signal [11]: 6.51 upbm affinity estimate (log intensity, higher = more binding, comparable within an allelic series) | binding signal [5]: 9.37 upbm affinity estimate (log intensity, higher = more binding, comparable within an allelic series) | binding signal [12]: 6.24 upbm affinity estimate (log intensity, higher = more binding, comparable within an allelic series) | binding signal [15]: 9.35 upbm affinity estimate (log intensity, higher = more binding, comparable within an allelic series) | binding signal [6]: 9.48 upbm affinity estimate (log intensity, higher = more binding, comparable within an allelic series) | binding signal [13]: 6.29 upbm affinity estimate (log intensity, higher = more binding, comparable within an allelic series)

CGGGCTTC
binding signal [14]: 8.97 upbm affinity estimate (log intensity, higher = more binding, comparable within an allelic series) | binding signal [1]: 9.39 upbm affinity estimate (log intensity, higher = more binding, comparable within an allelic series) | binding signal [5]: 9.21 upbm affinity estimate (log intensity, higher = more binding, comparable within an allelic series) | binding signal [15]: 9.17 upbm affinity estimate (log intensity, higher = more binding, comparable within an allelic series) | binding signal [2]: 9.32 upbm affinity estimate (log intensity, higher = more binding, comparable within an allelic series) | binding signal [3]: 9.35 upbm affinity estimate (log intensity, higher = more binding, comparable within an allelic series) | binding signal [6]: 9.24 upbm affinity estimate (log intensity, higher = more binding, comparable within an allelic series)

From publication PMC11006913
